Compound activity from PubChem BioAssay.
Hits are enriched below; roughly 2.1% of the tested compounds scored in any of these assays.
TDP-43 yeast inh – qHTS of TDP-43 Inhibitors; 410,000 tested, 1.8% active; Potency, µM (highest dose often 46.1 µM), inactives show top-dose growth rescue (activation), most hits filed as activators; TDP-43 expressing yeast growth rescue, BacTiter-Glo, 24 h; also: % of control where 0% means no effect; nearly all actives have a fitted effect of over 50% in size
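Yeast cells expressing TDP-43 under galactose induction are exposed to compounds for 24 hr at 30 deg C. BacTiter-Glo luminescence measures growth, so protective compounds score as activators.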
PTAP TSG101 blk – qHTS Assay for Iinhibitors of HIV-1 Budding by Blocking the Interaction of PTAP/TSG101; Tumor susceptibility gene 101 protein (Homo sapiens), Q99816; Fluorescence polarization, FITC-PTAP peptide / Tsg101 binding; Potency, µM (titrated, usually from 115 µM), without a hit: top-dose activity change, negative = inhibition, most hits filed as inhibitors; 340,000 tested, under 10 active; AID 493005, 2010; active = well fitted inhibition curve with a large enough effect in the main read-out, with a control signal flat, not every such curve was filed as active; inconclusive = small, poorly fitted or top-dose-only effect, or effect the other way, or a change in a side signal; inactive = no such curve, though single readings can be large or run the other way; also: % of control where 0% means no effect
Target sequence (Q99816 whole entry, looked up): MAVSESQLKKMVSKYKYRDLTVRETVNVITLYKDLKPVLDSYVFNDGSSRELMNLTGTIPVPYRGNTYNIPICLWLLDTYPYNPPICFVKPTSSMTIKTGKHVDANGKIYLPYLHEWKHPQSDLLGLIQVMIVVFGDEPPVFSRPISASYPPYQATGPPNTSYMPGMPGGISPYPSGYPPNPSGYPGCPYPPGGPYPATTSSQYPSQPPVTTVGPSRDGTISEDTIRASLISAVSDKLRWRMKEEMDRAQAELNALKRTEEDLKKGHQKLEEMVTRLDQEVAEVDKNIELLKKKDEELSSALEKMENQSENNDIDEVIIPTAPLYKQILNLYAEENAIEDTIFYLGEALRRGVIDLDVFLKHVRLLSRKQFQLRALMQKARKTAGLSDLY
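Fluorescence polarization binding of Tsg101 binding domain (10 uM final) to FITC-labeled PTAP peptide (50 nM final) in HEPES pH 7.5 buffer with NaCl, Tween 20, EDTA, TCEP. Compounds added before peptide; binding 20 min at RT.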
aSyn rescue – qHTS of alpha-syn Inhibitors; Yeast expressing alpha-synuclein, growth rescue, BacTiter-Glo, 24 h; Potency, µM (doses to about 46.1 µM), for the others: at the highest dose growth rescue (activation), hits mostly activators; 370,000 tested, 0.14% active; also: % of control where 0% means no effect; nearly all actives have a fitted effect of over 65% in size
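Rescue of yeast growth: cells expressing toxic alpha-synuclein, induced in galactose at OD600 0.02, incubated with compound 24 h at 30 C. ATP luminescence quantified growth; inhibitors of toxicity appear as activators.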
Abeta rescue – qHTS for compounds that reverse cellular toxicity of Amyloid beta (A-beta) peptide in yeast: Primary Screen. yeast expressing A-beta42, growth rescue, OD600, 48 h; response scale: 0% DMSO, 100% iron-clioquinol control. Potency, µM (series often up to 46.1 µM), actives largely listed as activators. 410,000 tested, 0.063% active; also: nearly all actives have a fitted effect of over 55% in size
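Yeast A-beta toxicity model in growth medium with pinned compounds, 48 h at 30 C; growth read as absorbance at 600 nm. Normalized to FeCl3/clioquinol equimolar mix (positive) and DMSO (negative).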
FUS suppressor – qHTS for Suppressors of FUS Proteinopathy: Primary screen using FUS-linked yeast assay | Potency, µM (titrated, usually from 76.6 µM), actives largely listed as activators | S. cerevisiae FUS-expressing, growth rescue, OD600, 24 h | 390,000 tested, 0.24% active | AID 1347120, 2019;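 also: plate controls were DMSO vehicle for no effect and reference control for full effect; nearly all actives have a fitted effect of over 55% in size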
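FUS-expressing yeast, raffinose-pregrown, induced in 2% galactose minimal medium at OD 0.005; compounds in a dilution series, 24hr at 30C. Growth restoration read as absorbance at 600 nm. CP55940 positive control, DMSO negative.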
* = called active by the depositor; i = inactive; ? = inconclusive; . = no result shown. Unless noted, calls follow the shape of the dose curve; as a rule, active = well fitted curve in the direction sought with a large enough effect; inconclusive = small, poorly fitted or top-dose-only effect, or another doubt; inactive = no such curve, though single readings can be large; an effect the other way counts as inactive or inconclusive. Potency is read from the fitted curve at half-maximal effect.

SMILES	TDP-43 yeast inh	PTAP TSG101 blk	aSyn rescue	Abeta rescue	FUS suppressor
CCNC(=S)Nc1ccc2c(c1)c(=O)n(C)n2-c1ccc(C(C)(C)C)cc1	15%	.	-3%	i	32µM*
CCC[C@H]1[C@@H](OC(=O)NC(CC)CC)CC[C@@]23CCCN2C(=O)CCC[C@@H]13	.	.	.	.	i
O=C(O)Cc1ccc2sc(-c3ccccc3)nc2c1	3.2µM*	-1%	-27%	i	.
O=C(NC(=S)Nc1ccc(N2CCOCC2)cc1)c1cccc(Cl)c1	16µM*	-1%	0%	i	i
CC1(C)C(=O)C=CC(=O)C(C)(C)C(=O)C=CC(=O)C(C)(C)C2=CC=C(O2)C(C)(C)C(=O)C=CC1=O	16µM*	-2%	8%	i	.
COc1ccc(-c2csc(Nc3cccc(C)n3)n2)cc1	18µM*	-2%	-27%	i	i
CC1CCCCN1C(=O)CSc1nc2ccccc2nc1Cc1ccc(Cl)cc1 (centres undefined)	0%	.	.	i	25µM*
COc1cccc(-c2cc3c(c4c2ccn4C)C2CCC3C2)c1 (centres undefined)	?	.	-9%	i	i
O=C(CCS(=O)(=O)c1nc(-c2ccc3c(c2)OCO3)cc(C(F)(F)F)n1)Nc1ccccc1F	22µM*	.	.	i	i
Cc1cc(C(=O)Nc2ccc(Nc3ccccc3)cc2)ccc1[N+](=O)[O-]	13µM*	-4%	13%	i	i
COc1cccc(C(=O)Nc2nnc(-c3ccc(Cl)cc3)o2)c1	3.2µM*	-1%	?	?	i
Cc1c(C(=O)O)oc2c1-c1nn(Cc3ccccc3Cl)cc1CC2	16µM*	.	.	i	i
CC[N+]1(CC(=O)c2cccs2)CCCCC1	.	.	-10%	.	.
Cc1cc(C)c(S(=O)(=O)NCc2ccc3c(c2)OCO3)c(C)c1	18µM*	0%	2%	i	i
CC1C(=O)N(Cc2cn(CCC3OCCCO3)nn2)CCS(=O)(=O)N1Cc1ccc(-c2ccc(Cl)c(Cl)c2)cc1 (centres undefined)	?	.	3%	i	?
CCCCOc1cccc(C(=O)Nc2cc(NC(=O)c3ccco3)ccc2OC)c1	?	.	.	i	?
Cn1ccc2c(-c3ccc(C(=O)O)cc3)cc3c(c21)C1CCC3C1 (centres undefined)	28µM*	.	-2%	i	i
COC(=O)[C@@]12C[C@@H](CC(=O)NCc3cccc4ccccc34)C(=O)N(Cc3cccc4ccccc34)C1=CCC(C)(C)C2	24%	.	0%	i	i
NC(N)=Nc1ccc(/C=C2\C=Cc3ccccc32)cc1	.	.	-14%	.	.
COP(=O)(O)CCOCCC(CC(C)C)NC(=O)OCc1ccccc1 (centres undefined)	.	.	.	.	i
CN(Cc1ccccc1)C(=O)COC(=O)c1ccc2ccccc2n1	15%	-2%	3%	i	i
Cc1cccc(/C=N/n2c(COc3ccccc3)n[nH]c2=S)c1	29%	-2%	1%	i	i
O=C(c1ccco1)N(Cc1ccc([N+](=O)[O-])cc1)c1ccc(Cl)cc1	22µM*	-7%	10%	i	i
Cc1cc(C)cc(OCC(=O)NNC(=O)c2ccccn2)c1	20µM*	-4%	?	?	i
COc1ccc(-n2c(=O)c3sc4ccccc4c3n(CC(=O)Nc3ccccc3F)c2=O)cc1	0%	.	.	i	i
SMILES	TDP-43 yeast inh	PTAP TSG101 blk	aSyn rescue	Abeta rescue	FUS suppressor
Cc1ccccc1OCCn1c(-c2ccc(Cl)cc2)nc2ccccc2c1=O	16%	.	.	i	i
O=C(Cn1cc(SCc2ccc(C(F)(F)F)cc2)c2ccccc21)N1CCCC1	35µM*	.	.	i	?
COc1ccc(-c2nc3ccc(Br)cn3c2Cc2cccc(Cl)c2)cc1OC	22µM*	.	?	i	?
COC(=O)c1sc(-c2ccc(C(C)(C)C)cc2)cc1NC(=O)c1ccccc1C(=O)O	24%	-6%	-90%	i	i
O=C(Cc1ccccc1Cl)NCCN1C(=O)C2C3C=CC(C3)C2C1=O (centres undefined)	.	.	.	.	i
CCOC(=O)C1CCCN(C(=O)c2ccc(C)c(NC(=O)c3nsc4ccccc34)c2)C1 (centres undefined)	?	.	.	i	?
